Assay results published in ChEMBL document CHEMBL3988442, “University of Dundee, Small-Polar-MMV Screening Library” (2021).
In all, about 48,000 compounds went through this assay and about 13,000 (27%) showed an effect of 50% or more. The list shows a part of the results.

These compounds were tested on Wolbachia pipientis (assay: Anti-Wolbachia Cell-Based Screen). Settings: 5 µM.
Type: functional
Set-up: scale not given: in the data most compounds retested in dose-response had high values

SMILES	Percent Effect [%]
NS(=O)(=O)NCc1cc(-c2ccc(C(F)(F)F)cc2)n[nH]1	103.6
COCCN(Cc1ccc(C)cc1)Cc1c[nH]cn1	-2.598
CN(C)CCO[C@H]1C[C@@H](O)C12CCN(c1nccc3ccccc13)CC2	-5.816
Cc1cccc(C(=O)NCCCN2CCN(c3ccccc3)CC2)c1	0.2933
CCc1ncnc(N(C)CC2CCCCO2)c1F (stereo not given)	6.222
CCOCC1c2c(ncn2C(C)C)CCN1C(C)C.O=C(O)C(F)(F)F.O=C(O)C(F)(F)F (stereo not given)	0.9894
OCCN1CCN(Cc2coc(-c3ccc(Cl)cc3)n2)CC1	12.92
CC(C)(C)c1cn2nc(N3CCCC(Cn4cncn4)C3)sc2n1 (stereo not given)	16.07
CCn1cnnc1CNC(=O)N(C)Cc1ccc(Cl)cc1Cl	-3.326
CC(C)c1cc(C(=O)N2CCC3(CCc4ccccc4C(=O)N3)C2)on1 (stereo not given)	142.6
COc1ncnc(N)c1CNCC(C)SC (stereo not given)	4.865
Cn1cc(-c2nc(CN3CCOC(Cn4cccn4)C3)cs2)cn1 (stereo not given)	14.65
O=C(c1ccc(Cl)cc1)N1CCC(N2CCOC2=O)CC1	107.7
O=C(N1CCCC1)N1CCCC(c2nccn2Cc2ccncc2)C1 (stereo not given)	19.93
O=c1cc(CN2CCCC2)nc2n1CCCN(CC1CC1)C2	112.4
CC(O)CC(C)(C)CNC(=O)NCc1cccc(-n2cncn2)c1 (stereo not given)	-1.907
O=C(NCC(F)(F)F)C1CCCN(Cc2ccno2)C1 (stereo not given)	-13.93
COCCCNC(=O)CN(C)C1CCCN(c2cccnn2)C1 (stereo not given)	138.8
CC(C)=CCN1C[C@H]2CC[C@@H]1CN(C(=O)c1ccc3c(c1)OCO3)C2	36
Cc1ncsc1-c1nnc(C2CCN(Cc3ccccc3Cl)CC2)o1	122.3
O=C(c1cscn1)N1CCC2(CCCN(CCOc3ccccc3)C2)C1 (stereo not given)	112
O=C(c1ccoc1)N1CC[C@@H]2[C@@H](CC1)OCCN2c1cccnc1	-2.409
COc1ncccc1C1CC(=O)NCc2nc3sccn3c21 (stereo not given)	-19.07
CN(Cc1ccco1)Cc1ccccc1CNC(=O)c1ccc[nH]1	22.22
CNC(=O)c1cccc(CCNc2ccccn2)c1	-20.45
COCCNC(=O)Cn1c(-c2cccc(F)c2)nc(C)c(CCO)c1=O	196.7
CC(Cn1cccn1)NS(=O)(=O)Cc1ccccc1 (stereo not given)	-19.72

SMILES	Percent Effect [%]
CCc1ccsc1C(=O)NC(C#N)CC(C)C (stereo not given)	102.3
Cc1ccc(N2CC[C@@H]3[C@@H]2CCN3C(=O)c2cscn2)nn1.O=C(O)C(F)(F)F	-4.198
CCN1C(=O)CO[C@@H]2CN(C(=O)C3CCOCC3)C[C@H]21	7.95
O=C(CCc1nc2cccnc2[nH]1)Nc1cccnc1	5.191
CN(Cc1nc(Cc2cccc(C(F)(F)F)c2)no1)C(C1CC1)C1CC1	104.1
COc1ccc(Cl)cc1NCC(=O)NCCc1ccccn1	3.443
CN(C(=O)c1ccccn1)c1nc2c(s1)CCc1c-2cnn1C	-10.1
Cn1c(C(=O)NCC2(N)CCCC2)cc2ccccc21	105.3
Cn1cc2c(n1)C(CNCc1ccco1)OCC2.O=C(O)C(F)(F)F.O=C(O)C(F)(F)F (stereo not given)	145.8
CCC(C)(C)N(C)CCOc1cccc(S(C)(=O)=O)c1	103.5
CCCN(CCO)C(=O)C1CCC(=O)N(Cc2ccc(Cl)cc2)C1 (stereo not given)	-2.566
CN1CCC(Cc2cccc(-c3cc(F)ccc3C(=O)O)n2)CC1	135.9
Cn1cc(C(=O)OCC(N)=O)c(-c2ccc(F)cc2F)n1	-2.814
CN(C)C(=O)NC[C@H]1OC[C@@H]2CCN(Cc3ccoc3)C[C@@H]21	-34.99
CS(=O)(=O)N[C@@H]1CCN(Cc2cccnc2)[C@H]1Cc1cccnc1	0.03565
Cn1nccc1-c1ccc2nc(C3CCNCC3)nn2c1	98.45
O=C(NCc1cc(O)ncn1)C1CCOc2ccccc2C1 (stereo not given)	8.885
c1ccc(OCCCNCCn2cccn2)cc1	7.776
Cc1nonc1NC(=O)C1SCCc2ccccc21 (stereo not given)	-22.17
O=C(NCc1nc(C2CCCCC2)no1)C1CC(=O)N(C2CCCC2)C1 (stereo not given)	-9.19
c1ncc2c(n1)CN(CC1CCCCO1)CC2 (stereo not given)	-13.48
O=C(Nc1ccc(-c2nc3c([nH]2)CCNC3)cc1)N1CCCC1	-0.2771
CCN(CC(C)C#N)C(=O)c1cccc(COc2ccc(C)nc2)c1 (stereo not given)	11.78
COCCN1CCC2(CCCN(C(=O)c3ccoc3C)C2)C1=O (stereo not given)	-2.249
CC(C)C[C@H](N)COc1cccc(F)c1Oc1cccc(Cl)c1	101.2
COCCn1ccnc1CN(Cc1ccccn1)Cc1sccc1C	-1.6
CCc1noc(C(C)N(C)Cc2ccc(OC)c(OC)c2)n1 (stereo not given)	9.709

SMILES	Percent Effect [%]
O=C(c1cccc(S(=O)(=O)NCCCc2ccco2)c1)N1CCOCC1	28.12
Cn1cc(NC(=O)N2CCC(NS(C)(=O)=O)CC2)ccc1=O	-4.185
Cc1nc(CN2CCCN(CCOc3cccc(C#N)c3)CC2)no1	11.38
CC(C)c1ncc2c(n1)CN(Cc1nc(Cc3ccccc3)no1)CC2	-0.3417
O=C(Nc1ccc(CC(=O)N2CCSCC2)cc1)NC1CCCC1	-7.412
COc1ccc(C(C)NC(=O)Nc2nnc(C)s2)c(OC)c1 (stereo not given)	5.487
CN(Cc1noc(C2CC2)n1)C1CCN(Cc2ccncc2)C1 (stereo not given)	-0.4709
COc1cccc(C(=O)Nc2cc(CC(C)C)nn2C)c1	-2.904
Cc1nc(CN2CCCN(C(=O)C(C)OCC3CC3)CC2)cs1 (stereo not given)	0.6409
O=C(O)C1(n2cccn2)CCN(Cc2nc(-c3ccccc3)no2)CC1	-13.7
O=C(NC[C@H]1OC[C@@H](NCc2ccc(F)cc2)[C@@H]1O)c1ccncc1	-2.517
Oc1cc(CN2CCC(O)(Cn3ccnc3)CC2)nc2c(Cl)cccc12	-8.472
CCS(=O)(=O)N1C[C@H]2CN(Cc3cccc(F)c3)C(=O)[C@H]2C1	106.4
O=C(O)c1ccc(OC2CCOCC2)cc1	3.994
Cc1cc(C)c(S(=O)(=O)Nc2ccccc2CC(F)(F)F)cc1C(=O)O	3.88
Cc1nn(C)c(C)c1C1CCCN1C(=O)c1cc[nH]n1 (stereo not given)	-0.5637
CC(=O)c1c(C)nn(CC(=O)Nc2ccc(Br)cc2)c1C	-0.7117
CCCc1noc(CN2CCCC2c2ccsc2)n1 (stereo not given)	1.014
CC1=C(c2ccc(C)cc2)S(=O)(=O)N=C1N1CCc2ccccc21	130.8
CN(Cc1ccccc1NCc1cccnc1)C(=O)c1cccs1	7.108
O=C(Cc1cccs1)N1CCCCC1c1ccn2ccnc2n1 (stereo not given)	83.71
CCc1nc(CN(C)CC2CCN(CCO)CC2)no1	-13.45
Cc1ncsc1-c1nnc(C2CCN(Cc3ccccc3)CC2)o1	104.4
C=C/C=c1\c(=C/C)oc2c(NCc3ccccc3)nc(CC)nc12	112.6
COc1ccccc1OC1CCN(Cc2cnc(N(C)C)nc2)CC1	-4.548
O=C(CSc1ccccc1Cl)NS(=O)(=O)c1ccc2c(c1)OCCO2	0.8211
COc1ccc(OC)c(CN(Cc2ccco2)Cc2[nH]cnc2C)c1.O=C(O)CC(O)(CC(=O)O)C(=O)O	125

SMILES	Percent Effect [%]
CCc1nc(C2CCCN2Cc2nnc(CC)o2)no1 (stereo not given)	-8.839
Cc1nccc(N2CCC(=O)N(Cc3ccc(F)cc3)C(C(C)C)C2)n1 (stereo not given)	-4.712
Cc1nccc(C2CCCN(S(=O)(=O)N3CCOCC3)C2)n1 (stereo not given)	96.21
Cc1nnc(N2CCN(C)C3(CCC(=O)N(CCO)CC3)C2)s1 (stereo not given)	-2.989
CCn1ncc2c1C(COCC1CC1)N(C(=O)c1ccncn1)CC2.O=C(O)C(F)(F)F (stereo not given)	-5.083
Cc1ccc(C(=O)N2C[C@@H]3CN(c4ncccn4)C[C@@H]3C2)cc1	3.247
Cc1nc[nH]c1CN1CCC(CNC(=O)c2cccc3cnccc23)C1 (stereo not given)	-8.641
CNC(=O)c1cnc(/C=C/c2cc(OC)cc(OC)c2)s1	5.835
CCn1nc(C)c(C(=O)N2C[C@@H](CN(C)C)[C@@H](CO)C2)c1C	106.8
Cc1ncsc1CCC(=O)N1CCCC[C@H](N(C)C)C1	4.231
Cc1noc(Cl)c1CCC(=O)N1CCC(Nc2cccnn2)CC1	97.17
Cc1cc(S(=O)(=O)N2CCC(N3CCC(O)C3)CC2)c(Cl)cc1Cl (stereo not given)	-12.47
COc1ccc(CCN2CC(c3nc(CSC)no3)CCC2=O)cc1 (stereo not given)	-1.637
COCCN1CCOCC12CCN(c1nccs1)CC2.O=C(O)C(F)(F)F	44.08
Cc1nn(C)c(C)c1OCC(=O)NCC(O)c1ccco1 (stereo not given)	9.29
Cc1nc(CN2CCCC(NCC(=O)Nc3cccnc3)C2)no1 (stereo not given)	-1.962
COc1ccc(NC(=O)NCc2cccc(N(C)C)n2)c(Cl)c1	3.933
N#Cc1ccc(CNC(=O)NCCC(=O)NC2CCCC2)c(F)c1	1.823
CN1CCCC(N(C)C(=O)c2ccc(NC(=O)c3cc[nH]n3)cc2)C1 (stereo not given)	-7.369
O=C(N[C@@H]1CN(c2ncc(F)cn2)[C@@H]2COC[C@@H]21)c1cscn1	-1.705
CC(C)(C)c1nnc(CN2CCn3c(nnc3C3CC3)C2)o1	-1.017
CC(C)n1cc(CN2CCCN(C(=O)COC3CCCC3)CC2)cn1	98.23
CN1CCCC1c1nccnc1-c1ccc(C(=O)O)cc1 (stereo not given)	141.8
N#CCCN(Cc1ccccn1)C(=O)Nc1cccnc1	-3.639
